Measured values: PubChem BioAssay AID1159580 (chemical genetic matrix, 2015)
The campaign covered roughly 5,500 compounds. About 2,000 (36%) were called active. Not shown: some 18% with an inconclusive outcome. Rule as the data show it: active = normalized growth mostly below about 0.91 (no sharp cut-off); inconclusive = no clear call, values can overlap the other calls; inactive = mostly above about 0.92. Some of the results follow.

Test: chemical genetic growth profiling, strain panel (AID 1159580);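 also: tested at 20 µM; growth read once vehicle control cultures reached saturation at 30 °C; 1 = growth at the plate median or of vehicle wells; lower values mean less growth of the strain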
Conditions: S. cerevisiae deletion strains, growth OD

Measured: normalized growth

CC(C)(Oc1ccc(Cl)cc1)C(=O)O
inactive: locus YAL013W, strain DEP1, stronger effect = lower value 1 | locus YAL021C, strain ccr4, stronger effect = lower value 1.02 | locus YAL026C, strain drs2, stronger effect = lower value 1.03 | locus YAL030W, strain snc1, stronger effect = lower value 0.996 | locus YBL061C, strain skt5, stronger effect = lower value 1.04 | locus YBR009C, strain hhf1, stronger effect = lower value 0.988 | locus YBR021W, strain FUR4, stronger effect = lower value 1.12 | locus YBR023C, strain chs3, stronger effect = lower value 1.03 | locus YBR171W, strain sec66, stronger effect = lower value 1.02 | locus YBR229C, strain ROT2, stronger effect = lower value 0.998 | locus YBR231C, strain swc5, stronger effect = lower value 0.997 | locus YBR279W, strain paf1, stronger effect = lower value 1.02 | locus YCL011C, strain gbp2, stronger effect = lower value 1 | locus YCL016C, strain dcc1, stronger effect = lower value 1.03 | locus YCL029C, strain bik1, stronger effect = lower value 0.956 | locus YCL069W, strain vba3, stronger effect = lower value 1.01 | locus YCR088W, strain abp1, stronger effect = lower value 1.01 | locus YDL005C, strain med2, stronger effect = lower value 1.02 | locus YDL035C, strain GPR1, stronger effect = lower value 0.997 | locus YDL040C, strain nat1, stronger effect = lower value 0.996 | locus YDL074C, strain BRE1, stronger effect = lower value 0.949 | locus YDL101C, strain DUN1, stronger effect = lower value 0.986 | locus YDL134C, strain PPH21, stronger effect = lower value 1 | locus YDL185W, strain tfp1, stronger effect = lower value 0.938 | locus YDL192W, strain arf1, stronger effect = lower value 0.981 | locus YDR001C, strain nth1, stronger effect = lower value 1 | locus YDR069C, strain doa4, stronger effect = lower value 1.01 | locus YDR101C, strain arx1, stronger effect = lower value 0.979 | locus YDR137W, strain rgp1, stronger effect = lower value 1.01 | locus YDR150W, strain NUM1, stronger effect = lower value 0.995 | locus YDR159W, strain sac3, stronger effect = lower value 0.949 | locus YDR162C, strain NBP2, stronger effect = lower value 0.987 | locus YDR195W, strain ref2 0.979 | locus YDR297W, strain sur2, stronger effect = lower value 0.99 | locus YDR318W, strain mcm21, stronger effect = lower value 0.98 | locus YDR334W, strain swr1, stronger effect = lower value 1 | locus YDR335W, strain msn5, stronger effect = lower value 1.01 | locus YDR388W, stronger effect = lower value 0.979 | locus YDR392W, strain spt3, stronger effect = lower value 0.974 | locus YDR502C, strain sam2, stronger effect = lower value 0.993 | locus YEL003W, strain gim4, stronger effect = lower value 0.984 | locus YEL037C, strain rad23, stronger effect = lower value 1.01 | locus YEL061C, strain CIN8 (second series), stronger effect = lower value 1 | locus YEL061C, strain CIN8, stronger effect = lower value 1 | locus YER015W, strain faa2, stronger effect = lower value 1.01 | locus YER016W, strain bim1, stronger effect = lower value 1.03 | locus YER110C, stronger effect = lower value 0.983 | locus YER111C, strain swi4, stronger effect = lower value 1.01 | locus YER155C, strain BEM2 (second series), stronger effect = lower value 1.01 | locus YER155C, strain BEM2, stronger effect = lower value 0.983 | locus YER167W, strain BCK2, stronger effect = lower value 0.999 | locus YFR010W, strain ubp6, stronger effect = lower value 0.976 | locus YGL078C, strain dbp3, stronger effect = lower value 0.998 | locus YGL086W, strain mad1, stronger effect = lower value 0.997 | locus YGL167C, strain pmr1, stronger effect = lower value 1.01 | locus YGL173C, strain kem1, stronger effect = lower value 0.982 | locus YGL227W, strain vid30, stronger effect = lower value 0.993 | locus YGL240W, strain doc1, stronger effect = lower value 1 | locus YGL248W, strain PDE1, stronger effect = lower value 1 | locus YGL253W, strain hxk2, stronger effect = lower value 1.01 | locus YGR078C, strain PAC10, stronger effect = lower value 0.954 | locus YGR135W, strain pre9, stronger effect = lower value 1.01 | locus YGR229C, strain SMI1, stronger effect = lower value 1 | locus YGR252W, strain gcn5, stronger effect = lower value 1.23 | locus YHR013C, strain ard1, stronger effect = lower value 1.02 | locus YHR027C, strain rpn1, stronger effect = lower value 1 | locus YHR030C, strain SLT2, stronger effect = lower value 1 | locus YHR079C, strain IRE1 (second series), stronger effect = lower value 0.964 | locus YHR094C, strain hxt1, stronger effect = lower value 0.963 | locus YHR129C, strain ARP1, stronger effect = lower value 0.988 | locus YHR142W, strain chs7, stronger effect = lower value 1.04 | locus YHR200W, strain rpn10, stronger effect = lower value 0.977 | locus YIL066C, strain RNR3, stronger effect = lower value 0.99 | locus YIL073C, strain SPO22, stronger effect = lower value 0.948 | locus YIL125W, strain kgd1, stronger effect = lower value 0.98 | locus YIR030C, strain dcg1, stronger effect = lower value 0.988 | locus YJL092W, strain hpr5, stronger effect = lower value 1.02 | locus YJL095W, strain BCK1 (second series), stronger effect = lower value 1.02 | locus YJL095W, strain BCK1, stronger effect = lower value 0.976 | locus YJL115W, strain asf1, stronger effect = lower value 1.01 | locus YJL129C, strain trk1, stronger effect = lower value 1.03 | locus YJL134W, strain LCB3, stronger effect = lower value 0.999 | locus YJL154C, strain vps35, stronger effect = lower value 1.01 | locus YJL164C, strain tpk1, stronger effect = lower value 0.993 | locus YJL166W, strain qcr8, stronger effect = lower value 0.997 | locus YJL168C, strain set2, stronger effect = lower value 0.976 | locus YJL187C, strain SWE1 (second series), stronger effect = lower value 0.973 | locus YJR043C, strain POL32, stronger effect = lower value 0.985
